# From PMC7862700, “An all-to-all approach to the identification of sequence-specific readers for epigenetic DNA modifications on cytosine”
# Tests used:
# Assay in all cases: DAPPL (digital affinity profiling via proximity ligation, sequencing); 10 mM Tris-HCl pH 7.5, 50 mM NaCl, 1 mM DTT, 4% glycerol, room temperature, 30 min; GST-TFs on glutathione beads, 16-mer random dsDNA library, 0.1% formaldehyde crosslink after washing; high values mean tight binding
# Conditions in all cases: protein: recombinant; tags: N-terminal GST; dsDNA, one strand shown
# FLI1 = molecular target: T1, FLI1 (Homo sapiens, UniProt Q01543 1-452)
# T1 sequence: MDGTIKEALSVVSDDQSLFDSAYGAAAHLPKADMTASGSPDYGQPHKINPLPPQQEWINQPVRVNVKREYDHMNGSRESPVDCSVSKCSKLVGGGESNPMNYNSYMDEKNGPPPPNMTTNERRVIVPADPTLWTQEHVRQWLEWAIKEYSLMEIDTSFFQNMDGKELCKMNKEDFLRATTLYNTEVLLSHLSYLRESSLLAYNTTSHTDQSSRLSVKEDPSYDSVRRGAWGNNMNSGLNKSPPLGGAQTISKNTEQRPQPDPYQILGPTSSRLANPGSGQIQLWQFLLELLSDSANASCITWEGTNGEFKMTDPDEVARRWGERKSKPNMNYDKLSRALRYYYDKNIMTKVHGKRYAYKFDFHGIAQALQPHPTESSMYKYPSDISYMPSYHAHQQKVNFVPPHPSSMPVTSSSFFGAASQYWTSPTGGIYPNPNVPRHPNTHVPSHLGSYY
# How it was run: (§1)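 Each value of binding signal is a hexamer's read frequency for a factor divided by the same hexamer's frequency in the tag-only sample. Barcoded, bead-captured GST fusions of human transcription factors made in yeast were pooled with that sample and incubated with 200 nmole of a random double-stranded 16-mer DNA library in Tris/NaCl/DTT/glycerol buffer at room temperature for 30 min. Washing, 0.1% formaldehyde crosslinking, proximity ligation, PCR and Illumina NextSeq500 sequencing followed.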
# ELK1 = molecular target: T2, ELK1 (Homo sapiens, UniProt P19419 1-428)
# T2 sequence: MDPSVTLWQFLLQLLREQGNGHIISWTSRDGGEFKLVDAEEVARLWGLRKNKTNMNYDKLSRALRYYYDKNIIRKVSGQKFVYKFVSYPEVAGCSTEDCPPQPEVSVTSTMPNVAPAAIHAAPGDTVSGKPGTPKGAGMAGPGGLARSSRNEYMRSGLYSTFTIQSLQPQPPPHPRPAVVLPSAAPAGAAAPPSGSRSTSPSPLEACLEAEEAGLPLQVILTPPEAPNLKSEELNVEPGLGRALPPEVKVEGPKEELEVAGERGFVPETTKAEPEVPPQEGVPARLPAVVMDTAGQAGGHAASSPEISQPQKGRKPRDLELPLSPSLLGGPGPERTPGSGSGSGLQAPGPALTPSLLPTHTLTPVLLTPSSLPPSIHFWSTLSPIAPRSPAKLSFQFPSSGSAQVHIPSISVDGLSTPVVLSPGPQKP
# How it was run: as §1
# GABPA = molecular target: T3, GABPA (Homo sapiens, UniProt Q06546 1-454)
# T3 sequence: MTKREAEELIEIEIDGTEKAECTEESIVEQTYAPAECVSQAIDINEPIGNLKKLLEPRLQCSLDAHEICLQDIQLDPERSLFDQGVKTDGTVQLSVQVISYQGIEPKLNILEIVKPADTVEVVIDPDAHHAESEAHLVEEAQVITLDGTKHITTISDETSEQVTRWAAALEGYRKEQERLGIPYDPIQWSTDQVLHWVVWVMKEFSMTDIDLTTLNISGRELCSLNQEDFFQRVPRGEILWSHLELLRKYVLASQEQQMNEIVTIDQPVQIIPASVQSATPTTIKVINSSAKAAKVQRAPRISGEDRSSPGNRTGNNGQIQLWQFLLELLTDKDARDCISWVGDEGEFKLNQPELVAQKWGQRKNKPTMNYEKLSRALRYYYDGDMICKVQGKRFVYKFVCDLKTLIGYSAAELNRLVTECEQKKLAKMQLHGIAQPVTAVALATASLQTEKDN
# How it was run: as §1
# ERG = molecular target: T4, ERG (Homo sapiens, UniProt P11308 1-479)
# T4 sequence: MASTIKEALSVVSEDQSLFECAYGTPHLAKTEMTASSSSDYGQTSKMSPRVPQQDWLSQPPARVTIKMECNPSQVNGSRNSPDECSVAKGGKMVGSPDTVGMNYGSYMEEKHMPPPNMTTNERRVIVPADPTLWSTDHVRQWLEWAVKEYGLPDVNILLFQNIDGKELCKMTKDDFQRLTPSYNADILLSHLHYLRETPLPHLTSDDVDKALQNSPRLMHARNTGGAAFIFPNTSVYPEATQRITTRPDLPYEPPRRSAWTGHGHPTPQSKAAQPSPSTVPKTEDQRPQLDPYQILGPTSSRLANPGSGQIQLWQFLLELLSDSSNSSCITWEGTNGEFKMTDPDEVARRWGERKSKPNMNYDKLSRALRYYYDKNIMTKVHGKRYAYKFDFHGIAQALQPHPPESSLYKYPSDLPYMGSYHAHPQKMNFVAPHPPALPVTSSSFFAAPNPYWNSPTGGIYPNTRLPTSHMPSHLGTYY
# How it was run: as §1
# EHF = molecular target: T5, EHF (Homo sapiens, UniProt Q9NZC4 1-300)
# T5 sequence: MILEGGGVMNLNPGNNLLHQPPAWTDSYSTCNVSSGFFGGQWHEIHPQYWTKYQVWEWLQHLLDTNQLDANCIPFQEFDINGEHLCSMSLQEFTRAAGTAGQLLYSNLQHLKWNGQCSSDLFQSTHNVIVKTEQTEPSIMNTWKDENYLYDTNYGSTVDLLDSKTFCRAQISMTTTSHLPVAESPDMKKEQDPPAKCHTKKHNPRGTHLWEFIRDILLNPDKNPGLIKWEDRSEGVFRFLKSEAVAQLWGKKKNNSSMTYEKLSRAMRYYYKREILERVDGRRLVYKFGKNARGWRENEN
# How it was run: as §1
# SPI1 = SPI1 (Homo sapiens, UniProt P17947 1-270)
# How it was run: as §1
# SPIB = SPIB (Homo sapiens, UniProt Q01892 1-262)
# SPIB, sequence (Q01892 whole entry): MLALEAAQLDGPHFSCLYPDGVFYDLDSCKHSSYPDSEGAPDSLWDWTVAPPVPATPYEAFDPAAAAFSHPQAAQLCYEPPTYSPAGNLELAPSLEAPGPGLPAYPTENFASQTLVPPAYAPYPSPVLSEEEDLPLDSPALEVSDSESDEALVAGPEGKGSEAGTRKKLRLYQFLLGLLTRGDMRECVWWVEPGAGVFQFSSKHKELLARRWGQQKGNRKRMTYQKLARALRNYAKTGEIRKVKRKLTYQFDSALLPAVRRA
# How it was run: as §1
# ELK3 = molecular target: T6, ELK3 (Homo sapiens, UniProt P41970 1-407)
# T6 sequence: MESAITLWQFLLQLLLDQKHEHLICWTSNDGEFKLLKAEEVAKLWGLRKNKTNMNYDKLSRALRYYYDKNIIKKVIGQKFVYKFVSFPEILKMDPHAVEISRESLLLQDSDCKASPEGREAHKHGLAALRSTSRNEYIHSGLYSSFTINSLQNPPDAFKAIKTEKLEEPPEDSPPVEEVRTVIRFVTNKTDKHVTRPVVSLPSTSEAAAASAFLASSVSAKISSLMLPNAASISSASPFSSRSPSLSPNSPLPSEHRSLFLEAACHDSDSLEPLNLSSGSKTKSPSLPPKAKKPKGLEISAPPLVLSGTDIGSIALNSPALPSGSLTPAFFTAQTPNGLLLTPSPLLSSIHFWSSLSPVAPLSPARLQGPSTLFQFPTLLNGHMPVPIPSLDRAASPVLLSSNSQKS
# How it was run: as §1
# FEV = molecular target: T7, FEV (Homo sapiens, UniProt Q99581 1-238)
# T7 sequence: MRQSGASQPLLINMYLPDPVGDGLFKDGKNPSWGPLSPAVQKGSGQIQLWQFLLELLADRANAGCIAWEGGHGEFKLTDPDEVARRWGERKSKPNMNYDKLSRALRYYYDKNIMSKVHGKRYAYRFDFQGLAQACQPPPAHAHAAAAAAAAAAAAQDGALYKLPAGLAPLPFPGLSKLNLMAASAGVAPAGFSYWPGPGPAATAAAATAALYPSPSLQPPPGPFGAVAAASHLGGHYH
# How it was run: as §1
# ETV5 = ETV5 (Homo sapiens, UniProt P41161 1-510)
# ETV5, sequence (P41161 whole entry): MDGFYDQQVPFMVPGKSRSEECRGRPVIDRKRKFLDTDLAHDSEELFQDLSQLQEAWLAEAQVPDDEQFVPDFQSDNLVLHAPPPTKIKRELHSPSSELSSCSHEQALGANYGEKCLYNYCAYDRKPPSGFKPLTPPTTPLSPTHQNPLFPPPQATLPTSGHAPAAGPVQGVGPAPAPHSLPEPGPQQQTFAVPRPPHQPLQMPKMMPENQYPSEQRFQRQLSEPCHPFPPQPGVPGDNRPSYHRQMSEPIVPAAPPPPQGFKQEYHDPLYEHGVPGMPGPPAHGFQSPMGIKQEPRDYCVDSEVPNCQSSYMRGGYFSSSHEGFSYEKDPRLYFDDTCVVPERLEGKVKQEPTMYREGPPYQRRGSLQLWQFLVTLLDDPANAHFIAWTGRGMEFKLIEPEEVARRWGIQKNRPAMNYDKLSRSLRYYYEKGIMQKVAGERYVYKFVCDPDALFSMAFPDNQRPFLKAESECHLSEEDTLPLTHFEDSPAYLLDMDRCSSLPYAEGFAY
# How it was run: as §1
# SPIC = molecular target: T8, SPIC (Homo sapiens, UniProt Q8N5J4 1-248)
# T8 sequence: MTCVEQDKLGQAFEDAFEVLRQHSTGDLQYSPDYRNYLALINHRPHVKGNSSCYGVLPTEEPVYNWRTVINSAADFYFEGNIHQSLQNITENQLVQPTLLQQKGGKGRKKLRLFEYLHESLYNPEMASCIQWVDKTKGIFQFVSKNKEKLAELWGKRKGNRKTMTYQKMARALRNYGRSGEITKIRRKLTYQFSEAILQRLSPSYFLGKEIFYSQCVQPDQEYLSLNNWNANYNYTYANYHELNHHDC
# How it was run: as §1
# ELF4 = ELF4 (Homo sapiens, UniProt Q99607 1-663)
# ELF4, sequence (Q99607 whole entry): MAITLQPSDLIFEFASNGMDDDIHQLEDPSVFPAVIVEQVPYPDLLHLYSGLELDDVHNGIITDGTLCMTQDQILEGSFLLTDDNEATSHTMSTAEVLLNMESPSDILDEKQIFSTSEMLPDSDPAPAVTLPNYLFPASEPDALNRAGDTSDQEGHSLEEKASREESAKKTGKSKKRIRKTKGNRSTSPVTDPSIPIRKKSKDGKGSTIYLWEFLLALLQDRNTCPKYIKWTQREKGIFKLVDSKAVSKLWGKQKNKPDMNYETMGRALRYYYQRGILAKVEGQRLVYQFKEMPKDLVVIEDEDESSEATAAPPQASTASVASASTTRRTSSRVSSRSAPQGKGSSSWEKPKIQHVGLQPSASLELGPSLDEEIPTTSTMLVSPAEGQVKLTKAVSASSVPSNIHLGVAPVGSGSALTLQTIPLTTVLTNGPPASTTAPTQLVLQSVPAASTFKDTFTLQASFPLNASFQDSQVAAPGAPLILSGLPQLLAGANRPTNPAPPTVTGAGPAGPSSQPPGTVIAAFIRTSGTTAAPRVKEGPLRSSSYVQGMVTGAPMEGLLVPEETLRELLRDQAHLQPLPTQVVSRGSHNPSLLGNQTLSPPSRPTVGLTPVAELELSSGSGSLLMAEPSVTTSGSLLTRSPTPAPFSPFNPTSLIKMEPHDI
# How it was run: as §1
# ELK4 = molecular target: T9, ELK4 (Homo sapiens, UniProt P28324-2 1-405)
# T9 sequence: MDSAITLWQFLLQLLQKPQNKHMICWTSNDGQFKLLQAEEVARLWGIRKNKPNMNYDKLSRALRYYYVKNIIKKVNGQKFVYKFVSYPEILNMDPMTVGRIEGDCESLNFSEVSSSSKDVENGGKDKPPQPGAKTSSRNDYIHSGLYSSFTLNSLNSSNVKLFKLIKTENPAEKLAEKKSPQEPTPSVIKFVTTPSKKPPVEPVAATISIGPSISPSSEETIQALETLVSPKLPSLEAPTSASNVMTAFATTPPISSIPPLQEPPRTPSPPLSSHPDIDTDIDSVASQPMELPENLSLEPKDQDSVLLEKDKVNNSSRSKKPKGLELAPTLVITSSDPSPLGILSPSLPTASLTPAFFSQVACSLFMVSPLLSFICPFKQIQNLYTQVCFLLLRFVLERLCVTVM
# How it was run: as §1
# ETV2 = molecular target: T10, ETV2 (Homo sapiens, UniProt O00321 1-342)
# T10 sequence: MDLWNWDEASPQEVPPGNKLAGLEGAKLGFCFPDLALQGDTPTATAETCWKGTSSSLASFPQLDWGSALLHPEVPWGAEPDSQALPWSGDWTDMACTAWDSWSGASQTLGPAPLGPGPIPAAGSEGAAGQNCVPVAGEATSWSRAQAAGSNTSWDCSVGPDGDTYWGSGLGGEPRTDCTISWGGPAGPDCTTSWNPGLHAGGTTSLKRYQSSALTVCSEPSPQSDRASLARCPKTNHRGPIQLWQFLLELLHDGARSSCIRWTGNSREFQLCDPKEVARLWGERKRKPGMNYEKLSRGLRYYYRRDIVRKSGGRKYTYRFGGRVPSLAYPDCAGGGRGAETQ
# How it was run: as §1
# ELF3 = molecular target: T11, ELF3 (Homo sapiens, UniProt P78545 1-371)
# T11 sequence: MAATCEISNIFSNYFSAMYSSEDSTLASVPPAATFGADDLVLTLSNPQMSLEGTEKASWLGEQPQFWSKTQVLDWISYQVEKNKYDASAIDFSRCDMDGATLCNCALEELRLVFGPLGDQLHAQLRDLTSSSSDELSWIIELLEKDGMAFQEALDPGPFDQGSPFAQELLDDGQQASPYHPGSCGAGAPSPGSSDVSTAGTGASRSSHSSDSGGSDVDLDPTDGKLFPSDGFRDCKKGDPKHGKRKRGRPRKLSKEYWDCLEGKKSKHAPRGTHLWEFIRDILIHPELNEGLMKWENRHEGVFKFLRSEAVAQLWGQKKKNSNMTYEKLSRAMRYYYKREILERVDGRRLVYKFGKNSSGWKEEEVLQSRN
# How it was run: as §1
# CRX = CRX (Homo sapiens, UniProt O43186 1-299)
# CRX, sequence (O43186 whole entry): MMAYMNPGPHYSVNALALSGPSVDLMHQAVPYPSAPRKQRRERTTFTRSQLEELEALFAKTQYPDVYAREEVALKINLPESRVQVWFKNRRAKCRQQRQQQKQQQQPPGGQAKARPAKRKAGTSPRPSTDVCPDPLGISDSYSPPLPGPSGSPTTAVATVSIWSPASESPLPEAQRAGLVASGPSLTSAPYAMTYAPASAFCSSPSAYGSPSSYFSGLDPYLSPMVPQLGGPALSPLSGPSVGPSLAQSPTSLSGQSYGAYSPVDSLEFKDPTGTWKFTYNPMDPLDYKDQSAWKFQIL
# How it was run: as §1
# ETV1 = ETV1 (Homo sapiens, UniProt P50549 1-477)
# ETV1, sequence (P50549 whole entry): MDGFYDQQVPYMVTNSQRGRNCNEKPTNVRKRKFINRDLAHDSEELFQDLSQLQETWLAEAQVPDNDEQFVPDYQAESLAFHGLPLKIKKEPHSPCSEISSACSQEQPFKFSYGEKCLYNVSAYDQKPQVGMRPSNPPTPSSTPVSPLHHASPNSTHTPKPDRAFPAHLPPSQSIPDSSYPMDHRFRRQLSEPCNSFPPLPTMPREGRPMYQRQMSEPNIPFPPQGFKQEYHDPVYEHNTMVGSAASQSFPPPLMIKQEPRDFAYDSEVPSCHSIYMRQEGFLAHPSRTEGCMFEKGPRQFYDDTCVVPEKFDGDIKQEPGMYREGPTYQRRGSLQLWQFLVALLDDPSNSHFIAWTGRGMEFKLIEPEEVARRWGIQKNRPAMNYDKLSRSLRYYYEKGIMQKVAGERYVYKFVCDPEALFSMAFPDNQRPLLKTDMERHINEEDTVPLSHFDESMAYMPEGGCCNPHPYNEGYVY
# How it was run: as §1
# ELF1 = ELF1 (Homo sapiens, UniProt P32519 1-619)
# ELF1, sequence (P32519 whole entry): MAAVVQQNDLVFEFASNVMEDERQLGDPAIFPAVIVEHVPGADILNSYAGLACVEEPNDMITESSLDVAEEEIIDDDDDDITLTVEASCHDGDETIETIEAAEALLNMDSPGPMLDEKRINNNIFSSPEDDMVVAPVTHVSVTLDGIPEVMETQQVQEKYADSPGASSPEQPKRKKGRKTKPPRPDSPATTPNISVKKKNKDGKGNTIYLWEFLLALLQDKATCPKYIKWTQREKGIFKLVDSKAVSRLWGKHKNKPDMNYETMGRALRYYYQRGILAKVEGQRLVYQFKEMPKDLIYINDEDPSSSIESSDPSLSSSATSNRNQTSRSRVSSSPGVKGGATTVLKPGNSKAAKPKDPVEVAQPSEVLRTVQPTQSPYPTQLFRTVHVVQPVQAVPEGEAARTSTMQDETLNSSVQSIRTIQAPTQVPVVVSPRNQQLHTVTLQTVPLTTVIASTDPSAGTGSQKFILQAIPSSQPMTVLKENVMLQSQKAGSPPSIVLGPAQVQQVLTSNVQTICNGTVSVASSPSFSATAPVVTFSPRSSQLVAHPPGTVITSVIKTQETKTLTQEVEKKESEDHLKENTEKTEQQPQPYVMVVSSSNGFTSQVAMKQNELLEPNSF
# How it was run: as §1
Sequence,binding signal (FLI1),binding signal (ELK1),binding signal (GABPA),binding signal (ERG),binding signal (EHF),binding signal (SPI1),binding signal (SPIB),binding signal (ELK3),binding signal (FEV),binding signal (ETV5),binding signal (SPIC),binding signal (ELF4),binding signal (ELK4),binding signal (ETV2),binding signal (ELF3),binding signal (CRX),binding signal (ETV1),binding signal (ELF1)
TAGCGG,"1.14 fold enrichment (6-mer frequency, TF over GST control)","1.1 fold enrichment (6-mer frequency, TF over GST control)","1.06 fold enrichment (6-mer frequency, TF over GST control)","1.16 fold enrichment (6-mer frequency, TF over GST control)","1.24 fold enrichment (6-mer frequency, TF over GST control)","1.23 fold enrichment (6-mer frequency, TF over GST control)","1.17 fold enrichment (6-mer frequency, TF over GST control)","1.08 fold enrichment (6-mer frequency, TF over GST control)","1.12 fold enrichment (6-mer frequency, TF over GST control)","1.13 fold enrichment (6-mer frequency, TF over GST control)","1.04 fold enrichment (6-mer frequency, TF over GST control)","1 fold enrichment (6-mer frequency, TF over GST control)","1.06 fold enrichment (6-mer frequency, TF over GST control)","1.19 fold enrichment (6-mer frequency, TF over GST control)","1.02 fold enrichment (6-mer frequency, TF over GST control)","1.26 fold enrichment (6-mer frequency, TF over GST control)","1.05 fold enrichment (6-mer frequency, TF over GST control)",–
GTCCTC,"1.15 fold enrichment (6-mer frequency, TF over GST control)","1.22 fold enrichment (6-mer frequency, TF over GST control)","1.17 fold enrichment (6-mer frequency, TF over GST control)","1.21 fold enrichment (6-mer frequency, TF over GST control)","1.28 fold enrichment (6-mer frequency, TF over GST control)","1.25 fold enrichment (6-mer frequency, TF over GST control)","1.21 fold enrichment (6-mer frequency, TF over GST control)","1.22 fold enrichment (6-mer frequency, TF over GST control)","1.12 fold enrichment (6-mer frequency, TF over GST control)","1.21 fold enrichment (6-mer frequency, TF over GST control)","1.14 fold enrichment (6-mer frequency, TF over GST control)","1.27 fold enrichment (6-mer frequency, TF over GST control)","1.34 fold enrichment (6-mer frequency, TF over GST control)","1.4 fold enrichment (6-mer frequency, TF over GST control)","1.16 fold enrichment (6-mer frequency, TF over GST control)",–,"1.25 fold enrichment (6-mer frequency, TF over GST control)","1.18 fold enrichment (6-mer frequency, TF over GST control)"
